Source: PubChem (National Center for Advancing Translational Sciences (NCATS))
HCV inhibitor = qHTS Assay for Inhibitors of Hepatitis C Virus (HCV) | Huh7.5.1 HCVcc-Cre infection, luciferase reporter, 44 h | Potency, µM (top dose mostly 41.8 µM), for inactives: at the top dose activity change, negative = inhibition, most hits filed as inhibitors | 340,000 tested, 3.4% active | AID 651820, 2012
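A cell-based infection assay in which seeded cells (1,000 per well) receive test compound after 4 h, are inoculated with HCVcc-Cre at approximately 0.5 moi, and are incubated 44 h before luminescence detection.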
LASV entry inh = qHTS for Inhibitors of binding or entry into cells for Lassa Virus | Lassa virus pseudotype entry inhibition, cell reporter | 300,000 tested, 1.2% active | Potency, µM (highest dose often 37.9 µM), inactives show at the highest dose activity change, negative = inhibition, hits mostly inhibitors; calls by dose curve; tested in HEK293 cells; also: nearly all actives have a fitted effect of over 50% in size
RE007 growth inh = qHTS Assay for Inhibitors of the HIV-1 protein Vpr. S. pombe RE007 Vpr strain, BacTiter-Glo ATP luminescence, 24 h. Potency, µM (doses to about 92.2 µM), for inactives: top-dose activity change, negative = less growth, actives largely listed as inhibitors. 360,000 tested, 0.21% active. AID 651644, 2012; active = well fitted falling curve with a large enough effect; inconclusive = small, poorly fitted or top-dose-only effect; inactive = no such curve, though single readings can be large or run the other way; also: nearly all actives have a fitted effect of over 50% in size
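Fission yeast RE007 carrying one integrated HIV-1 vpr copy, seeded at OD 0.01 in PMG+AL medium with 23 nL pinned compound. Grown 24 h at 30 degrees; viability read by BacTiter-Glo luminescence after 5 min.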
FMDV antiviral = High Throughput Screening for Foot and Mouth Disease Virus Antivirals; FMDV antiviral cell-based qHTS; Potency, µM (titrated, usually from 57.9 µM), for the others: at the top dose activity change, negative = inhibition, actives largely listed as inhibitors; 410,000 tested, 1.2% active; calls by dose curve; tested in HEK293T cells; also: read-out not given here; nearly all actives have a fitted effect of over 45% in size
Sm TGR inh = qHTS Assay for the Inhibitors of Schistosoma Mansoni Peroxiredoxins; purified TGR, DTNB reduction, TNB absorbance 405 nm; Potency, µM (top dose mostly 114 µM), without a hit: at the top dose activity change, negative = inhibition, usual class: inhibitors; 360,000 tested, 3% active; AID 485364, 2010; also: nearly all actives have a fitted effect of over 60% in size
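Kinetic colorimetric format: TGR-catalysed, NADPH-driven DTNB reduction monitored via TNB absorbance. Enzyme dispensed at 20 nM; compound exposure 15 min at room temperature before reaction start.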
Marburg entry inh = qHTS for inhibitors of binding or entry into cells for Marburg Virus | Marburg virus pseudotyped entry inhibition, cell reporter | Potency, µM (highest dose often 37.8 µM), without a hit: at the top dose activity change, negative = inhibition, usual class: inhibitors | 300,000 tested, 1.8% active | AID 540276, 2011; calls by dose curve; tested in HEK293 cells
* hit, by the source's call; [ ] = remark or other dose. Sampled rows, rich in hits. Any-hit rate of the full collection: about 7.2%. Unless noted, calls follow the shape of the dose curve; as a rule, active = well fitted curve in the direction sought with a large enough effect; inconclusive = small, poorly fitted or top-dose-only effect, or another doubt; inactive = no such curve, though single readings can be large; an effect the other way counts as inactive or inconclusive. % is scaled to controls: 0 for no effect and ±100 for the full control effect; potency is read from the fitted curve at half-maximal effect.

Screening CN1CCN(CCCNC(=O)c2ccc(/C=C3\Oc4ccccc4N(Cc4ccccc4F)C3=O)cc2)CC1 returned HCV inhibitor 14µM*, RE007 growth inh 2%, FMDV antiviral -2% and Sm TGR inh -6%.
`CC(=O)OCCN(C)c1cc(SC(C)C)c2nonc2c1[N+](=O)[O-]` gave HCV inhibitor 15%, LASV entry inh 2%, RE007 growth inh 1%, FMDV antiviral -17%, Sm TGR inh 0.71µM* and Marburg entry inh -2%.
`CCN(CC)CCN(Cc1cc2cc3c(cc2[nH]c1=O)OCCO3)C(=S)NCCCN(C)C` gave HCV inhibitor -13%, RE007 growth inh -1%, FMDV antiviral -4% and Sm TGR inh inconclusive.
Cc1ccc(-n2cc(C(=O)OCc3ccc(F)c(F)c3)c3ccccc3c2=O)cc1 was read as LASV entry inh 23%[46.1 µM], FMDV antiviral 0% and Sm TGR inh inconclusive.
For Cc1ccc(/C=C/C(=O)N2CCCC(C(N)=O)C2)o1 (stereo unspecified) the results were HCV inhibitor -6%, RE007 growth inh 7%, FMDV antiviral 9% and Sm TGR inh 32µM*.
COc1ccccc1Nc1c2c(nc3ccc(NC(=O)c4ccccc4F)cc13)CCCC2 was read as LASV entry inh inconclusive, FMDV antiviral inconclusive, Sm TGR inh 7% and Marburg entry inh 3.2µM*.
CCc1ccc2oc(C(=O)Nc3cccnc3)c(C)c2c1 was read as HCV inhibitor inconclusive, RE007 growth inh 1%, FMDV antiviral 27% and Sm TGR inh -12%.
`Cc1ccc(S(=O)(=O)Cc2ccc(C(=O)N3CCN(c4ccc(F)cc4)CC3)o2)cc1` gave HCV inhibitor -28%, RE007 growth inh 6%, FMDV antiviral -2%, Sm TGR inh 0% and Marburg entry inh 3%.
`CCn1ccc2cc(S(=O)(=O)N3CCCN(C(=O)Nc4ccccc4OC)CC3)ccc21` gave LASV entry inh -13%[46.1 µM], FMDV antiviral -1% and Sm TGR inh -11%.
`Cc1ccc(CC(=O)N2CCN(c3ccc([N+](=O)[O-])cc3)CC2)cc1` gave HCV inhibitor inconclusive, LASV entry inh -5%[46.1 µM], RE007 growth inh inconclusive, FMDV antiviral -27%, Sm TGR inh 8% and Marburg entry inh inconclusive.
Screening Cc1nnc(SCc2nc3sc4c(c3c(=O)[nH]2)CCCC4)n(N)c1=O returned HCV inhibitor -26%, LASV entry inh -13%, RE007 growth inh -8%, FMDV antiviral -21%, Sm TGR inh 14µM* and Marburg entry inh -6%[46.1 µM].
For COCCn1nnnc1C(c1cc2c(C)cc(C)cc2[nH]c1=O)N1CCCCCC1 (stereo unspecified) the results were HCV inhibitor -7%, LASV entry inh inconclusive, RE007 growth inh 12%, Sm TGR inh 13µM* and Marburg entry inh -18%.
Screening CCCNC(=O)N1C[C@H](O)COC[C@H]2O[C@@H](CC(=O)N[C@@H]3CCN(Cc4ccccc4)C3)CC[C@@H]21 returned RE007 growth inh -7% and FMDV antiviral -2%.
CCC1(C2CCN(C(=O)c3cc(C)cc(C)c3)CC2)NC(=O)N(CCc2scnc2C)C1=O (stereo unspecified) was read as FMDV antiviral -9%.
CC[n+]1ccc(/C=C/c2ccc(N(C)C)cc2)c2ccccc21 was read as HCV inhibitor 4.5µM*, LASV entry inh inconclusive, RE007 growth inh 13µM*, FMDV antiviral 18µM*, Sm TGR inh -21% and Marburg entry inh inconclusive.
For COCCCNc1nc(-c2ccncc2)nc2ccccc12 the results were HCV inhibitor 11µM*, LASV entry inh -20%, RE007 growth inh -1%, FMDV antiviral -24%, Sm TGR inh -23% and Marburg entry inh inconclusive.
Screening COc1ccc(OCC(=O)O/N=C(\N)c2ccc(OC)cc2)cc1 returned HCV inhibitor inconclusive, LASV entry inh inconclusive, RE007 growth inh -16%, FMDV antiviral -11%, Sm TGR inh 6% and Marburg entry inh inconclusive.
`COc1ccc(C(=O)N(Cc2ccc(N(C)C)cc2)Cc2ccco2)cc1Cl` gave LASV entry inh inconclusive, FMDV antiviral 0%, Sm TGR inh 13% and Marburg entry inh 11%[46.1 µM].
CCN(CC)C(=O)C1CCCN(c2ncnc3c2cnn3-c2ccc(Cl)cc2)C1 (stereo unspecified) was read as HCV inhibitor inconclusive, RE007 growth inh 5%, FMDV antiviral 20µM* and Sm TGR inh 6%.
CCOc1ccccc1C(=O)N(Cc1ccc(N(C)C)cc1)CC1CCCO1 (stereo unspecified) was read as LASV entry inh -13%[46.1 µM], FMDV antiviral 8%, Sm TGR inh 0% and Marburg entry inh 10%[46.1 µM].
Screening CCOC(=O)c1ccccc1NC(=O)c1cc2c(=O)oc3ccc(C)cc3c2s1 returned LASV entry inh 28%[46.1 µM], FMDV antiviral 0%, Sm TGR inh 1% and Marburg entry inh 0%[46.1 µM].
For COC(=O)c1sc(NC(=O)/C=C/c2ccc(C)o2)nc1C the results were HCV inhibitor -17%, LASV entry inh inconclusive, RE007 growth inh -25%, FMDV antiviral 21%, Sm TGR inh 45µM* and Marburg entry inh inconclusive.
`O=C(c1cccc(S(=O)(=O)N2CCOCC2)c1)N(Cc1ccco1)Cc1cccs1` gave HCV inhibitor -16%, RE007 growth inh -1%, FMDV antiviral -2% and Sm TGR inh -9%.
Screening Cc1cnc(C)c(-c2cccc3c2OC(CNC(=O)C[C@@H]2C[C@@H](C)NC(=S)N2)C3)n1 (stereo partly specified) returned FMDV antiviral -5%.
`COc1ccc(NC(=O)CN2C(=O)C(C)(C)c3cc(S(=O)(=O)N4CCCCC4)ccc32)cc1Cl` gave LASV entry inh inconclusive, FMDV antiviral 26% and Sm TGR inh 4%.
`COc1ccc(CN2CCN(C(=O)C3CCC(CNS(=O)(=O)c4ccccc4)CC3)CC2)c(OC)c1OC` (stereo unspecified) gave HCV inhibitor 3.5µM*, LASV entry inh -7%[46.1 µM], RE007 growth inh 1%, FMDV antiviral inconclusive, Sm TGR inh -4% and Marburg entry inh inconclusive.
`CC(=NCc1ccc(F)cc1)c1c(O)n(C)c(=O)n(C)c1=O` gave HCV inhibitor -13%, LASV entry inh -5%, RE007 growth inh 8%, FMDV antiviral -26%, Sm TGR inh -16% and Marburg entry inh 0.33µM*.
